This note sets out measurements from PubChem BioAssay (NCATS).

Each structure is given as a SMILES string. Records with an inconclusive call do not appear. A call without a number means that no potency is given here. Activity calls are given as the source filed them. Calls follow the shape of the dose curve; as a rule, active = well fitted cell-killing curve with a large enough effect; inconclusive = small, poorly fitted or top-dose-only effect; inactive = no such curve, though single readings can be large or run the other way.
Potency is read from the fitted curve at half-maximal effect.

The test in a line: qHTS of pediatric cancer cell lines to identify multiple opportunities for drug repurposing: Primary screen for OHS-50 cells (AID 1347103). Also: nearly all actives have a fitted effect of over 40% in size. The conditions noted are these: OHS-50 osteosarcoma viability, CellTiter-Glo luminescence, 48 h; series mostly up to 57.3 µM. From the text:
Drug repurposing or repositioning has been offered as a strategy for drug development in oncology programs. This approach has special potential for childhood cancers and other rare or orphan diseases, where the expected return on new drug development has been a disincentive to pharmaceuticals.
In this project we exploit the poly-pharmacology of drugs to discover new indications via phenotypic screening of a panel of 19 well-characterized cell lines derived from solid tumors seen in children and adolescents. The goal is to identify approved drugs with previously unrecognized anticancer properties that has the potential to reveal new mechanisms and biological processes involved in carcinogenesis or drug resistance. We employed a titration-based paradigm (quantitative high-throughput screening or qHTS), where all compounds were tested at multiple concentrations for their effect on cell viability. Concentration-response curves (CRCs) were derived directly from the primary screen, and both potency and efficacy values were used to identify compounds with robust bioactivity profiles. We screened the NIH Chemical Genomics Center (NCGC) Pharmaceutical Collection (NPC) and Mechanism Interrogation Plate (MIPE) small molecule collections of approved and investigational compounds against these cell lines; and measured metabolically active cells after 48 hours of compound treatment as a proxy for cell viability.
Assay Submitter: Nathalia J. Martinez, National Center for Advancing Translational Sciences, National Institutes of Health, Rockville, MD, USA; email: natalia.martinez@nih.gov
[1] Shen, M et al. Quantitative high-throughput phenotypic screening of pediatric cancer cell lines identifies multiple opportunities for drug repurposing. Oncotarget 2017 Dec 19;9(4):4758-4772. PMID 29435139.
The cells were obtained from University of North Carolina (UNC), Pediatric Preclinical Testing Program (PPT), and Coriell Institute (CI).
qHTS cell viability assay:
Cells were assayed in growth media at a density of 500-1,000 cells/well. Five microliters of cells were dispensed into 1,536-well, white, solid-bottom, TC-treated plates (Greiner Bio One) using a multidrop dispenser and incubated at 37 degrees C, 5% CO2, under a humidified atmosphere for 5 hours. Twenty-three nanoliters of compounds and controls (neutral control DMSO or positive control bortezomib at final concentration of 2.3 µM) were subsequently transferred by Kalypsys pintool. For primary screens, the MIPE collection was tested at 11-point dilutions (final concentrations range from 0.78 nM to 46 µM) and the NPC collection at 8-point dilutions (final concentrations range from 0.59 nM to 46 µM). Compounds tested in follow-up screens were assayed at 11-point dilutions. Cells were incubated for 48 hours, followed by addition of 3 µL of CellTiter-Glo (Promega). After a 15 min incubation at room temperature, samples were analyzed for luminescence intensity using a ViewLux High-throughput CCD imager equipped with clear filters.
Regarding `NS(=O)(=O)c1cccc2c1C(=O)c1cccc(O)c1C2=O`, the Potency is 0.769 µM (active).
`CCCCCN(C)CCC(O)(P(=O)(O)O)P(=O)(O)O`: the Potency entry was “inactive”.
As to `CC(C)NCC(O)COc1cccc2[nH]ccc12` (stereo not given), the Potency entry is “inactive”.
Take `O=C(O)C(O)Cc1ccc(O)c(O)c1` (stereo not given): the Potency entry is “inactive”.
As for `CC(=O)Nc1ccc([C@H](C)C(=O)Nc2ncc(C(C)C)s2)cc1`, the Potency was 3.85 µM (active).
Under `CCN(CC)C(=O)c1ccc(O)c(OC)c1` stands “inactive”; under `CC(C)(C)Cn1c(N)nc2ccc(-c3[nH]c(C(C)(C)C)nc3-c3ccc(F)cc3)nc21`, 30.6 µM (active).
For the compound `CC1(C)Cc2c(sc(NC(=S)NC(=O)c3ccccc3)c2C(=O)O)CO1`, the Potency result is “inactive”.
Under `CCCNC(=O)NS(=O)(=O)c1ccc(Cl)cc1` stands “inactive”.
Regarding `O=C(O)c1cc(-c2ccccc2)nc2ccccc12`, the Potency result is “inactive”.
Regarding `CC(C)=CC[C@@H](O)C1=CC(=O)c2c(O)ccc(O)c2C1=O`, the Potency was 10.9 µM (active).
`COc1cc2ncnc(-n3nc(-c4ccccn4)nc3N)c2cc1OC`: the Potency was 2.17 µM (active).
Regarding `CC1(C)CCC(CN2CCN(c3ccc(C(=O)NS(=O)(=O)c4ccc(NCC5CCOCC5)c([N+](=O)[O-])c4)c(Oc4cnc5[nH]ccc5c4)c3)CC2)=C(c2ccc(Cl)cc2)C1`, the Potency was 15.3 µM (active).
Under `CC[C@]1(O)C[C@@H]2CN(CCc3c([nH]c4ccccc34)[C@@](C(=O)OC)(c3cc4c(cc3OC)N(C=O)[C@@H]3C45CCN4CC=C[C@](CC)([C@H]45)[C@@H](OC(C)=O)[C@]3(O)C(=O)OC)C2)C1` (stereo not given in full) stands “inactive”.
Under `COC1CCC(N(C(=O)C2CCC(C)CC2)c2cc(C3=CCCCC3)sc2C(=O)O)CC1` (stereo not given) stands “inactive”; under `CON=C(C(=O)N[C@@H]1C(=O)N2C(C(=O)OCOC(=O)C(C)(C)C)=C(C=Cc3scnc3C)CS[C@H]12)c1csc(N)n1`, “inactive”.
In the case of `O=c1cc(CN2CCOCC2)occ1OCCCCCSc1ccnc2cc(C(F)(F)F)ccc12`, the Potency is 15.3 µM (active).
Consider `COc1cc(O)c2c(c1)C(=O)c1cc(C)cc(O)c1C2=O`, for which the Potency entry was “inactive”.
The entry for `C[C@H](NC(=O)C(=O)Nc1ccccc1C(C)(C)C)C(=O)N[C@@H](CC(=O)O)C(=O)COc1c(F)c(F)cc(F)c1F` is “inactive”.
With `CCN(CC)CCOC(=O)c1ccc(N)cc1`, the Potency result is “inactive”.
For `O=C(O)c1cc(O)c2c(c1)C(=O)c1cccc(O)c1C2=O`, the Potency result is “inactive”.
The entry for `O=C1NCC2(CCN(CCc3ccccc3)CC2)O1` is “inactive”.
The entry for `O=C(O)c1ccccc1C(=O)Nc1ccc(-c2ccccc2)cc1` is “inactive”.
Under `CC[C@@]1(O)C[C@H](O[C@H]2C[C@H](N(C)C)[C@H](O[C@H]3C[C@H](O)[C@H](O[C@H]4CCC(=O)[C@H](C)O4)[C@H](C)O3)[C@H](C)O2)c2c(cc3c(c2O)C(=O)c2c(O)cccc2C3=O)[C@@H]1C(=O)OC` stands “inactive”; under `CC(C)(C(=O)NCC(F)(F)C(F)(F)F)C(=O)N[C@@H]1C(=O)Nc2ccccc2-c2ccccc21`, 1.53 µM (active).
For the compound `c1cc(-c2sc(-c3ccncc3)c(-c3ccncc3)c2-c2ccncc2)ccn1`, the Potency result is “inactive”.
On to `C[N+](C)(C)CCCCCC[N+](C)(C)C`, for which the Potency entry is “inactive”.
The entry for `OC[C@@H](O)[C@H](O)[C@H](O)[C@@H](O)CO` is “inactive”.
Under `CN1C[C@H]2c3ccccc3Oc3ccc(Cl)cc3[C@@H]2C1` stands 21.9 µM (active); under `O=c1cc(-c2ccc(O)cc2)oc2cc(O)cc(O)c12`, 3.06 µM (active); under `CC(=O)O[C@]1(C(C)=O)CC[C@H]2[C@@H]3C=C(Cl)C4=CC(=O)[C@@H]5C[C@@H]5[C@]4(C)[C@H]3CC[C@@]21C`, 34.7 µM (active).
In the case of `CNC(=O)c1ccc2cc(C3(O)CCn4cncc43)ccc2c1` (stereo not given), the Potency result was “inactive”.
The entry for `Cn1c(N2CCCCS2(=O)=O)nc(C(=O)NCc2ccc(F)cc2)c(O)c1=O` is “inactive”; for `CN(C)C1CCN(C(=O)c2ccc(NC(=O)Nc3nc(N4CCOCC4)nc(N4CCOCC4)n3)cc2)CC1` it is 0.0217 µM (active); for `Cc1ccc(F)c(NC(=O)Nc2ccc(-c3cccc4[nH]nc(N)c34)cc2)c1` it is 27.3 µM (active).
Under `COc1ccccc1N1CCN(CCCNc2cc(=O)n(C)c(=O)n2C)CC1` stands “inactive”; under `CC(=O)Oc1cc2c(s1)CCN(C(C(=O)C1CC1)c1ccccc1F)C2` (stereo not given), 1.37 µM (active); under `CC1=C(/C=C/C(C)=C/C=C/C(C)=C/C(=O)Nc2ccc(O)cc2)C(C)(C)CCC1`, 15.5 µM (active).
Under `CC=CC(=O)N(CC)c1ccccc1C` stands “inactive”; under `Cc1c(O)cccc1C(=O)N[C@@H](CSc1ccccc1)[C@H](O)CN1C[C@H]2CCCC[C@@H]2C[C@@H]1C(=O)NC(C)(C)C`, 24.3 µM (active).
